# Screening results (PubChem)
# The list is not random: actives were taken first. Their share in the collection is about 7.8%.
# HCMV inh – human cytomegalovirus inhibition; AID 1259415; activity change, negative = inhibition, % at 57.5 µM; HFF cells, HCMV-luciferase reporter, 72 h; hits give low values; 410,000 tested, 4.5% active; in the data active = activity change below about -60%; inconclusive = no clear call, values can overlap the other calls; inactive = above about -39%
#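 Inhibition of viral replication was scored as loss of reporter luminescence in HFFs infected with HCMV-luciferase (MOI 1 PFU/cell) for 72 h; compounds tested at 2 doses, normalized to buffer and Salinomycin controls.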
# Lassa entry inh – inhibitors of Lassa virus binding or cell entry | Potency, µM (doses to about 37.9 µM), without a hit: at the highest dose activity change, negative = inhibition, actives largely listed as inhibitors | AID 540256 | Lassa virus pseudotype entry inhibition, cell reporter | 300,000 tested, 1.2% active; calls by dose curve; tested in HEK293 cells; also: potency is read from the fitted curve at half-maximal effect; nearly all actives have a fitted effect of over 50% in size
# MARV entry inh – inhibitors of Marburg virus binding or cell entry | Marburg virus pseudotyped entry inhibition, cell reporter | Potency, µM (series often up to 37.8 µM), without a hit: top-dose activity change, negative = inhibition, hits mostly inhibitors | 300,000 tested, 1.8% active | AID 540276; calls by dose curve; tested in HEK293 cells; also: potency is read from the fitted curve at half-maximal effect
# Vaccinia mCherry – vaccinia inhibition (mCherry reporter); Vaccinia virus mCherry reporter infection, fluorescence; Potency, µM (titrated, usually from 36.5 µM), inactives show top-dose activity change, negative = inhibition, hits mostly inhibitors; 310,000 tested, 0.63% active; AID 720579; calls by dose curve; tested in A549 cells; also: potency is read from the fitted curve at half-maximal effect; nearly all actives have a fitted effect of over 35% in size
# HCV inh – blocks hepatitis C virus | Huh7.5.1 HCVcc-Cre infection, luciferase reporter, 44 h | Potency, µM (titrated, usually from 41.8 µM), for inactives: top-dose activity change, negative = inhibition, actives largely listed as inhibitors | 340,000 tested, 3.4% active | AID 651820; active = well fitted inhibition curve with a large enough effect; inconclusive = small, poorly fitted or top-dose-only effect, or another doubt; inactive = no such curve, though single readings can be large or run the other way; also: potency is read from the fitted curve at half-maximal effect
#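 Cells seeded at 1,000/well and cultured 4 h, then compounds added followed by HCVcc-Cre virus (~0.5 moi). After 44 h further culture, luciferase substrate was added, plates held 15 min at room temperature, and luminescence read for 15 sec.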
# VACV Venus inh – vaccinia inhibition (Venus reporter) | Vaccinia virus Venus reporter expression, fluorescence | Potency, µM (series often up to 36.5 µM), for the others: at the highest dose activity change, negative = inhibition, actives largely listed as inhibitors | 330,000 tested, 0.46% active; calls by dose curve; tested in A549 cells; also: potency is read from the fitted curve at half-maximal effect; nearly all actives have a fitted effect of over 30% in size
# Starred values were filed as active, the others as inactive; i = inactive; ? = inconclusive; nt = no result given; + = active, no number; ! = not active in a repeat; [ ] = remark or other dose. % is scaled to controls: 0 for no effect and ±100 for the full control effect.
SMILES,HCMV inh,Lassa entry inh,MARV entry inh,Vaccinia mCherry,HCV inh,VACV Venus inh
CCCCCCCCOC(=O)C1=C(C)Nc2nnnn2C1c1cccs1 (centres undefined),18.5,?,?,-28.8%,-4.0%,-24.4%
COCCCNC(=O)CCc1c(C)nc2nc(-c3cc(OC)cc(OC)c3)nn2c1C,0.1,10.1%[46.1 µM],14.1%[46.1 µM],0.3%,nt,7.8%
CCOC(=O)C1=C[C@@H](C(C)(C)C)N(S(=O)(=O)c2ccc(C)cc2)[C@H]1c1ccc(OC)cc1,-64.1*,nt,nt,11.4%,nt,-2.1%
CCCCCCCOC(=O)C1=C(C)Nc2ncnn2C1c1cccs1 (centres undefined),-16.5,13µM*,?,-7.2%,?,-8.8%
Cc1cccnc1NC(=O)c1ccc([N+](=O)[O-])o1,-76.0*,-22.2%,5.5%,-25.8%,5.0%,-10.4%
O=C(CCCc1ccccc1)Nc1ccnn1C1CCN(Cc2ccccc2)CC1,0.0,nt,nt,nt,-23.8%,nt
Cc1ccc(OCc2nnc(SCc3nc4ccccc4[nH]3)n2Cc2ccco2)cc1,-68.9*,?,?,nt,10µM*,?
CCCS(=O)(=O)c1nc(S(=O)(=O)c2ccc(C)cc2)c(N(C)Cc2ccccc2)s1,?,-20.4%[46.1 µM],?,i,nt,-14.7%
COc1ccccc1CN(Cc1cc2cc(C)ccc2[nH]c1=O)Cc1nnnn1CC1CCCO1 (centres undefined),-10.2,-23.0%,?,-15.8%,-1.0%,-21.4%
CCCCc1nn2c(=O)cc(COC(=O)c3ccccc3NC(=O)c3cccc(C)c3)nc2s1,-9.2,2.4%[46.1 µM],nt,-9.0%,nt,-6.5%
CC(=O)Nc1ccc(S(=O)(=O)N2c3ccccc3C(C)=CC2(C)C)cc1,-80.4*,?,?,-24.4%,8.0%,-20.2%
CCN1C[C@@H]2[C@@H]3C(=O)N(Cc4ccccc4)C(=O)[C@@H]3[C@](Cc3ccccc3)(C1=O)N2C(=O)c1ccc(Cl)cc1,-69.4*,nt,nt,-0.3%,7.4%,-11.5%
N#CC(C#N)c1ccnc2ccccc12,-78.1*,nt,nt,-8.8%,nt,-16.7%
Cc1c(C(=O)N(C)Cc2nccs2)sc2ncnc(NCC3CCCO3)c12 (centres undefined),nt,nt,nt,-9.4%,nt,-6.7%
O=C(Nc1cccc(-n2cccn2)c1)C1CCCN(Cc2cc3ccccc3[nH]2)C1 (centres undefined),-11.0,?,?,12.6µM*,?,-28.0%
COCCOc1ccc(C(F)(F)F)cc1NC(=O)COC(=O)c1cc([N+](=O)[O-])ccc1N1CCOCC1,?,?,12.6µM*,-14.5%,?,-26.0%
COC(=O)c1c(OCc2cccnc2)cc(=O)n2c1CCN(C(=O)c1ccc(OC)c(F)c1)CC2,nt,nt,nt,i,nt,-11.0%
COc1ccc(S(=O)(=O)N(CC(=O)NCCSCc2ccccc2)c2ccc(C)cc2)cc1,-4.0,-13.3%[46.1 µM],-9.4%[46.1 µM],-11.5%,nt,-6.5%
CC(NC(=O)/C(C#N)=C/c1cn[nH]c1-c1ccccc1)c1ccccc1 (centres undefined),-36.1,11.2µM*,?,-27.7%,?,-21.6%
Cn1c(N)c(C(=O)CSc2nn(-c3ccccc3)c(=S)s2)c(=O)n(C)c1=O,?,?,?,?,10µM*,-8.2%
CC(C)c1ccc(OCC(=O)NC2CC(C)(C)NC(C)(C)C2)c(Br)c1,-40.0,nt,nt,nt,11.2µM*,nt
COc1cc(OC)cc(C(=O)Nc2nc(-c3nnn(-c4ccc(C)cc4)c3C)ns2)c1,-105.7*,-3.5%[46.1 µM],nt,?,nt,?
Cc1ccc(N(C(=O)c2csnn2)C(C(=O)NC2CCCCC2)c2ccco2)cc1 (centres undefined),-61.5*,?,?,-17.9%,-8.8%,-17.5%
Cc1cc(OCC(=O)NCC2(N3CCN(C)CC3)CCCCC2)cc(C)c1Cl,-81.6*,-23.6%[46.1 µM],?,-7.6%,nt,-24.6%
CCN(CC)S(=O)(=O)c1cccc(-c2nnc(SCCOc3ccc(Cl)cc3)o2)c1,-19.2,?,?,-17.8%,?,-28.3%
SMILES,HCMV inh,Lassa entry inh,MARV entry inh,Vaccinia mCherry,HCV inh,VACV Venus inh
CCc1ccc(N(C(=O)c2snc(C(N)=O)c2N)C(C(=O)NCC2CCCO2)c2ccco2)cc1 (centres undefined),-60.4*,-15.4%,-14.0%[46.1 µM],i,-10.2%,0.4%
Nc1[nH]n2c(=O)c3c(nc2c1N=Nc1ccccc1)CCCC3,?,?,-5.6%[46.1 µM],nt,-12.9%,?
COc1ccc(Cl)cc1NC(=O)CSc1nnc(C)n2c1cc1sccc12,-19.6,-3.1%[46.1 µM],nt,?,nt,-28.5%
CCCCNC(=O)[C@@H]1CC=C[C@@H]2CCN(C3CCCCC3)C(=O)[C@@H]21,nt,nt,nt,i,nt,-1.7%
C=CCN1CC[C@]23c4c5ccc(O)c4OC2C(=O)CC[C@@]3(O)[C@H]1C5 (some centres undefined),50.1,nt,nt,nt,nt,nt
CSc1ncc(Cl)c(C(=O)N(C)c2ccccc2)n1,-4.8,1.7%[46.1 µM],?,-10.7%,nt,-4.1%
CC(C)(C)c1ccc(C2NC(=O)c3n[nH]c(-c4cccs4)c32)cc1 (centres undefined),-91.5*,-24.8%[46.1 µM],?,-3.9%[7.34 µM],nt,-7.3%[7.34 µM]
COc1ccc2c(Sc3ccc(Cl)cc3)c(C(=O)NCCCN3CCCCC3)[nH]c2c1,-19.0,-19.4%[46.1 µM],?,-14.1%,nt,-16.2%
O=C(CSc1nc2c([nH]c3ccccc32)c(=O)n1-c1ccccc1F)Nc1ccccc1C(F)(F)F,-88.9*,?,nt,-1.5%,nt,-22.3%
COC(=O)c1c(OCc2cccnc2)cc(=O)n2c1CCN(C(=O)c1cccc(N(C)C)c1)CC2,nt,nt,nt,-4.4%,nt,1.2%
COc1ccc(/C=N/OCC(=O)NC(c2ccccc2)c2ccccc2)cc1OC,-65.5*,?,?,?,3.98µM*,?
Cc1ccc(NC(=O)c2c(C)oc3ccc(O)c(CN4CCCCC4)c23)cc1,-65.0*,?,?,-10.9%,nt,-4.0%
COC(=O)c1ccccc1NC(=O)C1=C(C)C(=O)OC12CCCCCC2,0.0,0.8%[46.1 µM],nt,-16.7%,nt,2.5%
CC(=O)c1c(C(C)=O)c(C)n(Cc2ccc(Cl)cc2)c1C,-70.7*,-21.2%,?,?,?,-19.8%
CN(C)CCCN(C(=O)c1ccc(Br)s1)c1nc2ccc(F)cc2s1,27.9,18.3%[46.1 µM],nt,-18.9%,nt,-9.2%
C[C@@H]1CCC(=O)N(CC[C@H](Oc2ccccc2)c2ccccc2)CC1,-64.5*,nt,nt,-25.9%,-18.7%,-7.8%
O=C(COC(=O)C1(c2ccccc2F)CCCC1)NCc1ccc2c(c1)OCO2,-60.0*,?,-7.1%,-26.5%,?,-15.7%
O=C(NCc1ccco1)c1ccc(N2CCOCC2)c([N+](=O)[O-])c1,?,?,-18.0%[46.1 µM],i,12.3%,1.7%
Cc1ccc(C)c(N2CCN(C(=O)Cn3c(-c4cccs4)cc4ccccc43)CC2)c1,4.7,?,nt,-13.8%,nt,-15.7%
CCN(Cc1cccc(S(=O)(=O)O)c1)c1ccc(C(=C2C=CC(=[N+](CC)Cc3cccc(S(=O)(=O)O)c3)C=C2)c2ccc(O)cc2S(=O)(=O)O)cc1,nt,nt,nt,10µM*,nt,-19.8%
CC(C)C[C@H](NC(=O)c1nc[nH]c1C(=O)NCC(=O)OC(C)(C)C)C(=O)OCc1ccccc1,40.1,nt,nt,?,-16.8%[8.37 µM],-2.5%
CCOC(=O)C1=C(CN2CCN(c3cc(C)ccc3C)CC2)NC(=O)NC1c1ccc(Cl)cc1 (centres undefined),-80.5*,?,?,-5.1%[7.34 µM],nt,-8.0%[7.34 µM]
COc1cc(C(=O)NCC(=O)N/N=C(C)\C=C\c2ccccc2)cc(OC)c1OC,-72.6*,-11.2%[46.1 µM],-23.3%[46.1 µM],?,?,-28.8%
